Measured values published in PubChem BioAssay (EPA / NIEHS).
Activity calls are given as the source filed them. Rule for the calls: active = hit-call score of the fitted dose curve at least 0.9, where 1 is the maximum; inactive = score below 0.9.

Experiments:
Details in all cases: mRNA level, 48 h; actives raise or lower the signal
[1] = read-out: Forkhead box O1 (FOXO1), FOXO1 (gene 2308); test: LTEA_HepaRG_FOXO1: Life Technologies and Expression Analysis (LTEA) Assay for Forkhead box O1 (FOXO1) using HepaRG (AID 2283456)
Summary of the method: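 Readout is FOXO1 transcript level by multiplexed qRT-PCR against three housekeeping genes, curve-fitted in both directions relative to 0.5% DMSO vehicle. Human HepaRG cultures received chemicals for 48 h, up to 100 uM in half-log steps.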

[2] = read-out: growth arrest and DNA damage 45 (GADD45A), GADD45A (gene 1647); test: LTEA_HepaRG_GADD45A: Life Technologies and Expression Analysis (LTEA) Assay for growth arrest and DNA damage 45 (GADD45A) using HepaRG (AID 2283458)
Summary of the method: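 Differentiated HepaRG cells were exposed in duplicate for 48 h in serum-free induction medium to 8-point half-log concentrations up to 100 uM in 0.5% DMSO. GADD45A mRNA was measured by TaqMan qRT-PCR, normalized to ACTB, GAPDH and POLR2A, with bidirectional fitting versus DMSO.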

[3] = read-out: Forkhead box O3 (FOXO3), FOXO3 (gene 2309); test: LTEA_HepaRG_FOXO3: Life Technologies and Expression Analysis (LTEA) Assay for Forkhead box O3 (FOXO3) using HepaRG (AID 2283459)
Summary of the method: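 HepaRG, 48 h post-dose; 8 conc., half-log from 100 uM, 0.5% DMSO, duplicates; serum-free induction medium. Readout: FOXO3 mRNA, TaqMan qRT-PCR, housekeeping-normalized. Bidirectional curve fit vs DMSO baseline.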

[4] = read-out: ABC Transporter (ABCB1), ABCB1 (gene 5243); test: LTEA_HepaRG_ABCB1: Life Technologies and Expression Analysis (LTEA) Assay for ABC Transporter (ABCB1) using HepaRG (AID 2283460)
Summary of the method: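 Expression of ABCB1 was quantified by qRT-PCR against three housekeeping genes after human HepaRG cultures received test chemicals for 48 hours. Concentrations spanned eight half-log steps topping at 100 uM in 0.5% DMSO; gain or loss of signal was fitted relative to vehicle.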

[5] = read-out: growth arrest and DNA damage 45 (GADD45B), GADD45B (gene 4616); test: LTEA_HepaRG_GADD45B: Life Technologies and Expression Analysis (LTEA) Assay for growth arrest and DNA damage 45 (GADD45B) using HepaRG (AID 2283461)
Summary of the method: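 qRT-PCR read-out (Fluidigm TaqMan, housekeeping-normalized) of mRNA change in human HepaRG cells after 48 h chemical exposure; 8-point curve, top 100 uM, half-log steps, 0.5% DMSO vehicle; gain or loss fitted relative to DMSO baseline.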

[6] = read-out: ABC Transporter (ABCC3), ABCC3 (gene 8714); test: LTEA_HepaRG_ABCC3: Life Technologies and Expression Analysis (LTEA) Assay for ABC Transporter (ABCC3) using HepaRG (AID 2283462)
Summary of the method: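 qRT-PCR read-out of ABCC3 transcript, normalized to three housekeeping genes (ACTB, GAPDH, POLR2A), after 48 h chemical exposure of human HepaRG cells. Eight half-log concentrations, highest 100 uM, in 0.5% DMSO; gain or loss fitted relative to DMSO baseline.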

[7] = read-out: ABC Transporter (ABCB11), ABCB11 (gene 8647); test: LTEA_HepaRG_ABCB11: Life Technologies and Expression Analysis (LTEA) Assay for ABC Transporter (ABCB11) using HepaRG (AID 2283463)
Summary of the method: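 ABCB11 transcript levels are read by Fluidigm TaqMan qRT-PCR after 48 h chemical treatment of human HepaRG cells. Concentrations span 100 uM downward in half-log steps with 0.5% DMSO; gain or loss is fitted against DMSO controls.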

[8] = read-out: ABC Transporter (ABCC2), ABCC2 (gene 1244); test: LTEA_HepaRG_ABCC2: Life Technologies and Expression Analysis (LTEA) Assay for ABC Transporter (ABCC2) using HepaRG (AID 2283464)
Summary of the method: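 qRT-PCR (TaqMan, Fluidigm array) read-out of ABCC2 mRNA, normalized to three housekeeping genes. Differentiated HepaRG cells were treated 48 h in serum-free induction medium with 8-point half-log series from 100 uM in 0.5% DMSO; curves fitted bidirectionally relative to DMSO.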

[9] = read-out: Broad substrate specificity ATP-binding cassette transporter ABCG2 (Homo sapiens) (UniProt Q9UNQ0); test: LTEA_HepaRG_ABCG2: Life Technologies and Expression Analysis (LTEA) Assay for ABC Transporter (ABCG2) using HepaRG (AID 2283465)
Summary of the method: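 Read-out is ABCG2 mRNA induction or loss quantified by qRT-PCR after 48 h chemical treatment of human HepaRG cells, normalized to three housekeeping genes. Concentrations reached 100 uM top in half-log steps; fitting was bidirectional against 0.5% DMSO.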

[10] = read-out: ATP-citrate lyase (ACLY), ACLY (gene 47); test: LTEA_HepaRG_ACLY: Life Technologies and Expression Analysis (LTEA) Assay for ATP-citrate lyase (ACLY) using HepaRG (AID 2283466)
Summary of the method: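 HepaRG, 48 h exposure, 8-pt half-log dilutions (top 100 uM), 0.5% DMSO. Readout: ACLY mRNA, TaqMan qRT-PCR, housekeeping-normalized (ACTB/GAPDH/POLR2A). Bidirectional curve fit vs DMSO.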

[11] = read-out: Peroxisomal acyl-coenzyme A oxidase 1 (ACOX1) gene, ACOX1 (gene 51); test: LTEA_HepaRG_ACOX1: Life Technologies and Expression Analysis (LTEA) Assay for Peroxisomal acyl-coenzyme A oxidase 1 (ACOX1) gene using HepaRG (AID 2283467)
Summary of the method: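 Measured by qRT-PCR against three housekeeping genes: ACOX1 transcript change in human HepaRG cells after 48 h dosing. Concentrations ran up to 100 uM in half-log steps. Curves were fitted bidirectionally relative to 0.5% DMSO.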

[12] = read-out: Alkaline Phosphatase, Placental (ALPP) gene, ALPP (gene 250); test: LTEA_HepaRG_ALPP: Life Technologies and Expression Analysis (LTEA) Assay for Alkaline Phosphatase, Placental (ALPP) gene using HepaRG (AID 2283468)
Summary of the method: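 qRT-PCR readout of ALPP mRNA (Fluidigm TaqMan), normalized to ACTB/GAPDH/POLR2A, after 48 h chemical exposure of HepaRG cells; 8-point half-log series, top 100 uM, 0.5% DMSO vehicle. Bidirectional curve fit versus DMSO baseline.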

[13] = read-out: Bcl-2 (BAD) gene, BAD (gene 572); test: LTEA_HepaRG_BAD: Life Technologies and Expression Analysis (LTEA) Assay for Bcl-2 (BAD) gene using HepaRG (AID 2283469)
Summary of the method: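 BAD transcript change, measured by qRT-PCR against three housekeeping genes and fitted in both directions relative to 0.5% DMSO, after 48 h chemical treatment of human HepaRG liver cells at concentrations up to 100 uM.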

[14] = read-out: Bcl-2 (BAX) gene, BAX (gene 581); test: LTEA_HepaRG_BAX: Life Technologies and Expression Analysis (LTEA) Assay for Bcl-2 (BAX) gene using HepaRG (AID 2283470)
Summary of the method: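 Differentiated human HepaRG cells, plated 48 h then switched to serum-free induction medium, were exposed 48 h to 8 half-log concentrations up to 100 uM in 0.5% DMSO; BAX mRNA measured by qRT-PCR, normalized to ACTB, GAPDH, POLR2A.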

[15] = read-out: adenosine kinase (ADK) gene, ADK (gene 132); test: LTEA_HepaRG_ADK: Life Technologies and Expression Analysis (LTEA) Assay for adenosine kinase (ADK) gene using HepaRG (AID 2283471)
Summary of the method: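 HepaRG (human liver), 48 h chemical exposure, 8-pt half-log series, top 100 uM, 0.5% DMSO vehicle. Readout: ADK mRNA by qRT-PCR vs housekeeping genes; bidirectional curve fit relative to DMSO baseline.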

[16] = read-out: Alpha-fetoprotein (AFP) gene, AFP (gene 174); test: LTEA_HepaRG_AFP: Life Technologies and Expression Analysis (LTEA) Assay for Alpha-fetoprotein (AFP) gene using HepaRG (AID 2283472)
Summary of the method: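 Human HepaRG cells plated 48 h, then switched to serum-free induction medium and exposed in duplicate for 48 h to 8-point half-log series from 100 uM in 0.5% DMSO. AFP mRNA by qRT-PCR, normalized to ACTB, GAPDH, POLR2A; bidirectional fit versus DMSO.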

[17] = read-out: BCL2L11 (gene 10018); test: LTEA_HepaRG_BCL2L11: Life Technologies and Expression Analysis (LTEA) Assay for Bcl-2 (BCL2L11) gene using HepaRG (AID 2283473)
Summary of the method: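 HepaRG, 48 h exposure, 8-pt half-log series from 100 uM in 0.5% DMSO, duplicates; qRT-PCR (Fluidigm TaqMan) for BCL2L11, housekeeping-normalized; bidirectional curve fit relative to DMSO baseline.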

[18] = read-out: Apolipoprotein A-V (APOA5) gene, APOA5 (gene 116519); test: LTEA_HepaRG_APOA5: Life Technologies and Expression Analysis (LTEA) Assay for Apolipoprotein A-V (APOA5) gene using HepaRG (AID 2283474)
Summary of the method: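 HepaRG, 48 h chemical exposure in serum-free induction medium, 8-pt half-log series (top 100 uM), 0.5% DMSO vehicle, duplicates. Readout: APOA5 mRNA by qRT-PCR, housekeeping-normalized; bidirectional fit vs DMSO baseline.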

[19] = read-out: Apoptosis regulator Bcl-2 (Homo sapiens) (UniProt P10415); test: LTEA_HepaRG_BCL2: Life Technologies and Expression Analysis (LTEA) Assay for Bcl-2 gene using HepaRG (AID 2283475)
Summary of the method: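 Differentiated HepaRG cells in serum-free induction medium were exposed for 48 h to eight half-log concentrations up to 100 uM in 0.5% DMSO, in duplicate. BCL2 mRNA was quantified by TaqMan qRT-PCR normalised to ACTB, GAPDH and POLR2A, with bidirectional fitting versus DMSO.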

Measured: AC50

Chain of Apoptosis regulator Bcl-2 (Homo sapiens) (P10415 whole entry, looked up): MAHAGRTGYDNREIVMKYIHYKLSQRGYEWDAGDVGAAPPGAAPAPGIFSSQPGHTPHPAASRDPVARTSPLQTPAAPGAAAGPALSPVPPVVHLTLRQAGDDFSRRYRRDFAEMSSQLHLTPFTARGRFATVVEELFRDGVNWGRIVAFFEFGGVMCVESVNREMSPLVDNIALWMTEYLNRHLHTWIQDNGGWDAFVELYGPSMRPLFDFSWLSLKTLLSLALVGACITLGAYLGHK
Chain of Broad substrate specificity ATP-binding cassette transporter ABCG2 (Homo sapiens) (Q9UNQ0 whole entry, looked up): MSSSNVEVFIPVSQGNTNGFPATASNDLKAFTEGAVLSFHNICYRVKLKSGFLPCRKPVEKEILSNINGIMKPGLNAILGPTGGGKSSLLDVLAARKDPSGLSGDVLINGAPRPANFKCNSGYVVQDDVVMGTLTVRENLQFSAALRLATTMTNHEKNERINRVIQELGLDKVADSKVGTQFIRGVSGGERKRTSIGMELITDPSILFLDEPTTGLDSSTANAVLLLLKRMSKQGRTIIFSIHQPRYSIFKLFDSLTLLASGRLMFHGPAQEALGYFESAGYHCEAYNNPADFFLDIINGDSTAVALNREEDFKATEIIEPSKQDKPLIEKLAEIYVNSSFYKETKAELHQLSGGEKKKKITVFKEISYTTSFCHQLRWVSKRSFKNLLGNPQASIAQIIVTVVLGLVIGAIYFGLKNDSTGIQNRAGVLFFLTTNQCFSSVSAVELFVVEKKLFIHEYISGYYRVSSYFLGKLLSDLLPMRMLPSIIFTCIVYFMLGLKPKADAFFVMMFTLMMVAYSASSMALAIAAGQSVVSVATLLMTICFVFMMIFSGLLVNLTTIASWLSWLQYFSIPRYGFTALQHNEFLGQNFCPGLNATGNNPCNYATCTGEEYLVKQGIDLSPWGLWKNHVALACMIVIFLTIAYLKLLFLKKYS

Cc1ccc(-c2cc(C(F)(F)F)nn2-c2ccc(S(N)(=O)=O)cc2)cc1
active: [1] 77.2 µM | [3] 93.6 µM | [4] 82.2 µM | [8] 85 µM | [10] 89.6 µM | [11] 92.9 µM | [15] 93.8 µM | [17] 82.5 µM
inactive: all other assays above

Cc1cn([C@H]2C=C[C@@H](CO)O2)c(=O)[nH]c1=O
not listed: [17]
inactive: all other assays above

O=[Si]=O
not listed: [10]
inactive: all other assays above

O=C(O)c1cccnc1
inactive: all assays above

CC1(C)C(=O)NC(=O)N1CO
not listed: [10]
inactive: all other assays above

CC(=O)CC(c1ccccc1)c1c(O)c2ccccc2oc1=O (stereo unspecified)
active: [10] 50 µM
inactive: all other assays above
